Assay results reported in PubChem BioAssay (Tox21).
Inconclusive results are not listed. Active and inactive are the calls of the source. Unless noted, calls come from the whole dose curve; as a rule, active = well fitted curve in the direction sought with a large enough effect in the repeat runs; inconclusive = weak or mixed curves; inactive = no such curve, though single readings can be large; an effect the other way counts as inactive or inconclusive.

Key:
[1] = biological target: Peroxisome proliferator-activated receptor gamma (Homo sapiens) (UniProt P37231); assay: qHTS assay to identify small molecule antagonists of the peroxisome proliferator-activated receptor gamma (PPARg) signaling pathway (AID 743191; calls by dose curve; note: series mostly up to about 63 µM; nearly all actives have a fitted effect of over 30% in size)
Summary of the method: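 GeneBLAzer PPARg UAS-bla HEK293H cells, 5 h post-plating, exposed to compounds 17 h at 37C. LiveBLAzer B/G FRET substrate added for 1 h at room temperature; beta-lactamase reporter read by fluorescence intensity.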

[2] = qHTS assay to identify small molecule antagonists of the peroxisome proliferator-activated receptor gamma (PPARg) signaling pathway - cell viability counter screen (AID 743194); note: nearly all actives have a fitted effect of over 55% in size
Summary of the method: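 Cytotoxicity counter screen in PPARg-bla HEK293H cells, same wells as reporter assay. Compounds plus 50 nM rosiglitazone (final) for 17 h at 37 C, then viability read by CellTiter-Glo luminescence.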

[3] = qHTS assay for small molecule agonists of the antioxidant response element (ARE) signaling pathway - cell viability counter screen (AID 743203; calls by dose curve; note: nearly all actives have a fitted effect of over 55% in size)
Summary of the method: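 Viability counter screen: stably transfected ARE-bla HepG2 line, 16 hrs compound exposure at 37C/5% CO2, ATP-based CellTiter-Glo luminescence measured in the reporter wells.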

[4] = qHTS assay for small molecule activators of the heat shock response signaling pathway (AID 743210; active = well fitted activation curve with a large enough effect in the signal ratio in the repeat runs, with a control signal flat, not every such curve was filed as active; the % refers to the signal ratio;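 note: HeLa cells with beta-lactamase reporter driven by heat shock elements; series mostly up to about 63 µM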)
Summary of the method: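 Beta-lactamase reporter read-out: FRET substrate fluorescence after 2.5 h at RT, following 5 h compound treatment at 37 C of HeLa cells carrying HSE-driven bla reporter; quantitative HTS format.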

[5] = qHTS assay to identify small molecule agonists of the peroxisome proliferator-activated receptor delta (PPARd) signaling pathway - cell viability counter screen (AID 743211); note: nearly all actives have a fitted effect of over 55% in size
Summary of the method: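 Tox21 library compounds, delivered in DMSO, were incubated 17 h with PPARd-bla HEK293H cells; cytotoxicity was taken from CellTiter-Glo luminescence read 30 min after reagent addition.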

[6] = qHTS assay to identify small molecule antagonists of the peroxisome proliferator-activated receptor delta (PPARd) signaling pathway - cell viability counter screen (AID 743213); note: nearly all actives have a fitted effect of over 50% in size
Summary of the method: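 In this counter screen, HEK293H cells carrying a UAS-beta-lactamase reporter are co-treated with test compounds and 300 nM L165041 (final) for 17 h at 37 C; cell viability is quantified by CellTiter-Glo luminescence.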

[7] = biological target: Bile acid receptor (Homo sapiens) (UniProt Q96RI1); assay: qHTS assay to identify small molecule agonists of the farnesoid-X-receptor (FXR) signaling pathway (AID 743220; active = well fitted activation curve with a large enough effect in the signal ratio in the repeat runs, not every such curve was filed as active; the % refers to the signal ratio)
Summary of the method: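 FXR-UAS-bla HEK 293T cells carrying a UAS-driven beta-lactamase reporter were plated for 5 h at 37C/5% CO2, then exposed to DMSO-dissolved Tox21 10K compounds for 16 h at 37C. A LiveBLAzer B/G FRET substrate was loaded for 2 h at room temperature before fluorescence reading.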

[8] = qHTS assay to identify small molecule antagonists of the farnesoid-X-receptor (FXR) signaling pathway - cell viability counter screen (AID 743221; active = well fitted cell-killing curve with a large enough effect in the repeat runs, not every such curve was filed as active; note: nearly all actives have a fitted effect of over 50% in size)
Summary of the method: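 Cytotoxicity is taken from ATP luminescence (CellTiter-Glo, 30 min, room temperature) in FXR-bla HEK 293T cells previously incubated 16 h at 37 C with compound and chenodeoxycholic acid at 50 uM final.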

[9] = biological target: Vitamin D3 receptor (Homo sapiens) (UniProt P11473); assay: qHTS assay to identify small molecule agonists of the vitamin D receptor (VDR) signaling pathway (AID 743222; calls by dose curve)
Summary of the method: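 Fluorescence from cleaved LiveBLAzer B/G FRET substrate served as readout. VDR-bla cells had been treated 16 h at 37C with test compounds in DMSO, following a 4 h settling period, and substrate was loaded for 2 h at RT.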

[10] = biological target: Vitamin D3 receptor (Homo sapiens) (UniProt P11473); assay: qHTS assay to identify small molecule antagonists of the vitamin D receptor (VDR) signaling pathway (AID 743223; active = well fitted inhibition curve with a large enough effect in the signal ratio in the repeat runs, not every such curve was filed as active; the % refers to the signal ratio)
Summary of the method: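 Quantitative HTS in VDR-bla reporter cells stimulated with 1alpha,25-dihydroxyvitamin D3, 3 nM final. Compound exposure 16 h, 37C, 5% CO2. Read-out: beta-lactamase FRET substrate fluorescence, 2 h RT.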

[11] = qHTS assay to identify small molecule agonists of the vitamin D receptor (VDR) signaling pathway - cell viability counter screen (AID 743224); note: series mostly up to about 63 µM; nearly all actives have a fitted effect of over 50% in size
Summary of the method: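 Compounds were pin-transferred onto VDR-bla cells plated 4 h earlier; following 16 h incubation at 37C, cell viability was quantified by CellTiter-Glo luminescence after 30 min at room temperature.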

[12] = qHTS assay to identify small molecule that activate the aryl hydrocarbon receptor (AhR) signaling pathway - cell viability counter screen (AID 743086);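 note: HepG2 liver cells carrying the AhR DRE luciferase reporter; series mostly up to about 70 µM; nearly all actives have a fitted effect of over 45% in size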
Summary of the method: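 HepG2-AhR-luc (HG2L7.5c1) cells, 4000/well, treated 24 h at 37 C with compound; viability measured as CellTiter-Fluor fluorescence after 30 min in the same wells as the luciferase read.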

[13] = qHTS assay for small molecule agonists of the antioxidant response element (ARE) signaling pathway (AID 743202; active = well fitted activation curve with a large enough effect in the signal ratio in the repeat runs, not every such curve was filed as active; the % refers to the signal ratio)
Summary of the method: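 HepG2 ARE-bla reporter line, 2,000 cells/well; 5 h preincubation 37 C/5% CO2; compound (DMSO) 16 h 37 C; B/G FRET substrate 2 h RT; fluorescence intensity.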

[14] = qHTS assay for small molecule activators of the heat shock response signaling pathway - cell viability counter screen (AID 743209); note: nearly all actives have a fitted effect of over 50% in size
Summary of the method: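 Viability of HSE-bla HeLa cells is measured with CellTiter-Glo in the wells already used for the reporter read. Compound exposure lasts 5 h at 37 C, and luminescence is read after 30 min at room temperature.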

[15] = biological target: Peroxisome proliferator-activated receptor delta (Homo sapiens) (UniProt Q03181); assay: qHTS assay to identify small molecule agonists of the peroxisome proliferator-activated receptor delta (PPARd) signaling pathway (AID 743212; calls by dose curve)
Summary of the method: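 Read-out: beta-lactamase FRET fluorescence after 2 h room-temperature incubation with LiveBLAzer B/G substrate. Cells were HEK293H carrying a UAS-bla reporter for PPARd, treated at 37 C with DMSO-dissolved compounds.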

[16] = biological target: Bile acid receptor (Homo sapiens) (UniProt Q96RI1); assay: qHTS assay to identify small molecule antagonists of the farnesoid-X-receptor (FXR) signaling pathway (AID 743217; active = well fitted inhibition curve with a large enough effect in the signal ratio in the repeat runs, not every such curve was filed as active; the % refers to the signal ratio)
Summary of the method: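 Screen of the Tox21 10K library in quantitative HTS format using FXR-UAS-bla HEK 293T reporter cells. Agonist chenodeoxycholic acid, 50 uM final, added with compounds; 16 h incubation at 37 °C; beta-lactamase FRET fluorescence measured.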

[17] = qHTS assay to identify small molecule agonists of the farnesoid-X-receptor (FXR) signaling pathway - cell viability counter screen (AID 743218); note: nearly all actives have a fitted effect of over 45% in size
Summary of the method: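 Viability of FXR-bla HEK 293T cells is measured by ATP-based CellTiter-Glo luminescence following 16 h compound treatment at 37 C and a prior 2 h room-temperature beta-lactamase substrate step.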

[18] = biological target: Peroxisome proliferator-activated receptor delta (Homo sapiens) (UniProt Q03181); assay: qHTS assay to identify small molecule antagonists of the peroxisome proliferator-activated receptor delta (PPARd) signaling pathway (AID 743215; active = well fitted inhibition curve with a large enough effect in the signal ratio in the repeat runs, not every such curve was filed as active; the % refers to the signal ratio;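 note: cells stimulated with agonist L165041 at 300 nM final during compound exposure; series mostly up to about 62 µM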)
Summary of the method: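 Plated HEK293H PPARd-bla cells rested 5 h at 37 C and 5% CO2. Compound, then agonist L165041 at 300 nM final, was added; 17 h at 37 C followed. Substrate loading, 2 h room temperature, fluorescence measured.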

[19] = biological target: Peroxisome proliferator-activated receptor gamma (Homo sapiens) (UniProt P37231); assay: qHTS assay to identify small molecule agonists of the peroxisome proliferator-activated receptor gamma (PPARg) signaling pathway (AID 743094; active = well fitted activation curve with a large enough effect in the signal ratio in the repeat runs, not every such curve was filed as active; the % refers to the signal ratio)
Summary of the method: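 Reporter activation was scored by fluorescence of cleaved LiveBLAzer B/G substrate (1 h, room temperature) in PPARg-bla HEK293H cells previously treated 17 h at 37C with DMSO-dissolved compounds.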
% is set by controls: 0 for no effect and ±100 for the full control effect.

Chain of Peroxisome proliferator-activated receptor delta (Homo sapiens) (Q03181 whole entry, looked up): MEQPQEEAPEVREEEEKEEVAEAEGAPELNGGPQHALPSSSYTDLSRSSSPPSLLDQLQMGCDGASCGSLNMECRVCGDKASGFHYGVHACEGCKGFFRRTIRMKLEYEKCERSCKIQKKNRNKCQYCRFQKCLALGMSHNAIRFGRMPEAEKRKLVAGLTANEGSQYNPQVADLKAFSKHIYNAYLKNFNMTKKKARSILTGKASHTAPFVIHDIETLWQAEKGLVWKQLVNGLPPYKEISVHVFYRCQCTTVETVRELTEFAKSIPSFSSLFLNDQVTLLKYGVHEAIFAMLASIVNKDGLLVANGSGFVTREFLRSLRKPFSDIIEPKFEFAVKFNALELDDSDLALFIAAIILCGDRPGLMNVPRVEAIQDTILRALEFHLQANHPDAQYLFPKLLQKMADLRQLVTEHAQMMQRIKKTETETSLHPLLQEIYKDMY
Chain of Peroxisome proliferator-activated receptor gamma (Homo sapiens) (P37231 whole entry, looked up): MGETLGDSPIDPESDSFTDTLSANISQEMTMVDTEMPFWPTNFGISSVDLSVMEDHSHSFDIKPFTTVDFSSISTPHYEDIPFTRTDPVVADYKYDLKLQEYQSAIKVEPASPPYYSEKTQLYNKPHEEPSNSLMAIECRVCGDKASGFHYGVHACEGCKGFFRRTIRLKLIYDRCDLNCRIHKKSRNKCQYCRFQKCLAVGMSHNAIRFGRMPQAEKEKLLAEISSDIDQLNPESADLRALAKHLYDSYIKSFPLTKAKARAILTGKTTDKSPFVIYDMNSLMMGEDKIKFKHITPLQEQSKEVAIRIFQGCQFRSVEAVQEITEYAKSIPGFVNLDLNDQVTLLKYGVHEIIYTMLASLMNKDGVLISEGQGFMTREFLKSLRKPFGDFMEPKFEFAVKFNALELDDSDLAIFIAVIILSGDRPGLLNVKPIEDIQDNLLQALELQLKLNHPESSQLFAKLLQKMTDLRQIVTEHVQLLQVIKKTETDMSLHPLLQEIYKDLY
Chain of Bile acid receptor (Homo sapiens) (Q96RI1 whole entry, looked up): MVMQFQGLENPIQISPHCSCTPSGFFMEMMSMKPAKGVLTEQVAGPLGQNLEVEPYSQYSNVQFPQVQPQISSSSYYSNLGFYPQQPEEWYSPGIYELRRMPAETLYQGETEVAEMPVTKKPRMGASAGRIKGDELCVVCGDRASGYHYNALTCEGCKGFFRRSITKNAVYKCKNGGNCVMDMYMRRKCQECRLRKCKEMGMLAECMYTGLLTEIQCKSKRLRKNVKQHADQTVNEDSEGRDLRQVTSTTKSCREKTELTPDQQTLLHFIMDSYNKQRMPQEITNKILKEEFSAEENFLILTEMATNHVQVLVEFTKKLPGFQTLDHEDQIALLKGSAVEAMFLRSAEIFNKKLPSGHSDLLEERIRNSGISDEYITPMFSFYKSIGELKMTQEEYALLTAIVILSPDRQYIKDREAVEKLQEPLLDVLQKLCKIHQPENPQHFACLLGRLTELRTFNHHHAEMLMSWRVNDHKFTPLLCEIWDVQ
Chain of Vitamin D3 receptor (Homo sapiens) (P11473 whole entry, looked up): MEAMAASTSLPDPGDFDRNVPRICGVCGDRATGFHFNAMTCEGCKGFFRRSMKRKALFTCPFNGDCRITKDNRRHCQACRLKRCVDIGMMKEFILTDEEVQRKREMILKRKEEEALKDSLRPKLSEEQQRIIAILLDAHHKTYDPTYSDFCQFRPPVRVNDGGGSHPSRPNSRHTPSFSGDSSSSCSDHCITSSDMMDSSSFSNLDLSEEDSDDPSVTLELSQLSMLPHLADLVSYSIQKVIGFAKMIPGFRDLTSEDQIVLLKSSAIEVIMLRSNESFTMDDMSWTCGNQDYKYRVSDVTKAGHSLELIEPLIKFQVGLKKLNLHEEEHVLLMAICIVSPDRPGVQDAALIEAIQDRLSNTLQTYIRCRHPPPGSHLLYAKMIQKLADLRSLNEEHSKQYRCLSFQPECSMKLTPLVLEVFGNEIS

O=C1NC(c2ccccc2)(c2ccccc2)C(=O)N1COP(=O)(O)O
inactive: outcome [1] | outcome [2] | outcome [3] | outcome [4] | outcome [5] | outcome [6] | outcome [7] | outcome [8] | outcome [9] | outcome [10] | outcome [11]

CN(C)CCCCl
inactive: Potency [12] | Potency [13] | outcome [3] | Potency [14] | outcome [4] | outcome [5] | outcome [15] | outcome [16] | outcome [17] | outcome [7] | outcome [8] | outcome [9] | outcome [11]

Fc1ccccc1
inactive: Potency [12] | outcome [2] | outcome [3] | Potency [14] | outcome [4] | outcome [5] | outcome [15] | outcome [17] | outcome [8] | outcome [9]

CCn1cc(C(=O)O)c(=O)c2cnc(N3CCCC3)nc21
inactive: Potency [12] | activity change, negative = cytotoxicity [2] -3.06% [at 13.2 µM] | viability change, negative = cytotoxic [3] 0.125% [at 8.36 µM] | activity change, negative = cytotoxicity [14] 1.32% [at 13.2 µM] | activation [4] -0.943% [at 13.2 µM] | activity change, negative = cytotoxicity [5] 3.01% [at 13.2 µM] | activation [15] -4.9% [at 13.2 µM] | viability change, negative = cytotoxic [6] -17.7% [at 13.7 µM] | ratio activity, negative = inhibition [18] -14.6% [at 13.7 µM] | activity change, negative = inhibition [16] 6.21% [at 13.2 µM] | viability change, negative = cytotoxic [17] -3.43% [at 13.2 µM] | activation [7] -0.921% [at 13.2 µM] | activity change, negative = cytotoxicity [11] 7.07% [at 13.2 µM]

O=C1c2ccccc2C(=O)c2cc(Cl)ccc21
inactive: viability change, negative = cytotoxic [12] 10.5% [at 8.47 µM] | activation [19] 0.384% [at 7.08 µM] | activity change, negative = cytotoxicity [2] 2.72% [at 5.95 µM] | activation [13] -9.26% [at 8.36 µM] | viability change, negative = cytotoxic [3] -3.86% [at 8.36 µM] | activity change, negative = cytotoxicity [14] 2.51% [at 5.95 µM] | activity change, negative = cytotoxicity [5] -0.0176% [at 5.95 µM] | activation [15] -1.6% [at 5.95 µM] | viability change, negative = cytotoxic [6] 3.97% [at 6.26 µM] | ratio activity, negative = inhibition [18] 5.48% [at 6.26 µM] | activity change, negative = inhibition [16] -1.25% [at 5.95 µM] | viability change, negative = cytotoxic [17] -3.87% [at 5.95 µM] | activation [7] 0.306% [at 5.95 µM] | activity change, negative = cytotoxicity [8] -3.54% [at 5.95 µM] | activation [9] -5.27% [at 6.01 µM] | activity change, negative = inhibition [10] -12.7% [at 6.95 µM] | activity change, negative = cytotoxicity [11] -4.49% [at 5.95 µM]

N[C@@H](CSCCCO)C(=O)O
inactive: Potency [12] | Potency [19] | outcome [2] | Potency [13] | outcome [3] | Potency [14] | outcome [4] | outcome [5] | outcome [6] | outcome [18] | outcome [17] | outcome [8] | outcome [9] | outcome [10]

CC1=C(C(=O)O)N2C(=O)[C@@H](NC(=O)[C@H](N)c3ccccc3)[C@H]2SC1
inactive: Potency [12] | Potency [19] | outcome [3] | Potency [14] | outcome [4] | outcome [5] | outcome [15] | outcome [9] | outcome [10] | outcome [11]

COc1cc(/C=C/C(N)=O)cc(OC)c1OC
inactive: Potency [13] | outcome [3] | outcome [4] | outcome [5] | outcome [15] | outcome [6] | outcome [16] | outcome [17] | outcome [7] | outcome [8] | outcome [9] | outcome [10] | outcome [11]

CCC(=O)c1c(O)cc(O)cc1O
inactive: Potency [12] | Potency [19] | outcome [1] | outcome [2] | outcome [3] | Potency [14] | outcome [4] | outcome [5] | outcome [6] | outcome [16] | outcome [17] | outcome [7] | outcome [8] | outcome [11]

CC1(C)[C@H]2CC[C@](C)(C2)[C@H]1O
inactive: Potency [12] | Potency [19] | outcome [1] | outcome [2] | outcome [3] | Potency [14] | outcome [5] | outcome [15] | outcome [16] | outcome [17] | outcome [7] | outcome [9] | outcome [10] | outcome [11]
